Compounds without any hit were thinned out: in the full panel of roughly 83,000, 20% have a hit.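 Results are percent growth after 48 hours of single-concentration exposure. 100 means growth as in untreated cells, lower positive values show inhibition; negative values down to -100 show cell death.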 Unmarked numbers belong to inactive results. Calls of active or inactive are those of the source. How the source made its calls: active means growth percent below 10; inactive means the rest.
System: DU-145 prostate
Assay: NCI-60 one-dose screen, 48 h (100 = growth as untreated, 0 = no growth, -100 = all killed)
Settings: 10 µM unless noted

SMILES | growth
CC(=O)Oc1ccccc1C(=O)N=C1[Se]CCCN1C(=O)c1ccccc1OC(C)=O | 15.8%
O=C1NC(=O)C(Cn2cnc3ccccc32)N1 (centres undefined) | 110%
O=C1CCC(C(=O)NCCNCCNC(=O)C2CCC(=O)N2)N1 (centres undefined) | 109%
COc1cccc(-c2nc(-c3ccc(NC(=O)c4ccccc4)cc3)[nH]c2-c2ccnc(Br)c2)c1 | 62.2%
Nc1cc2c(cc1Br)-c1cc(Cl)ccc1C2=O | 107%
COc1cc2cc(Oc3ccc(NC(=O)Nc4cc(C(F)(F)F)cc(C(F)(F)F)c4)cc3)c(C)nc2cc1OCCN1CCOCC1 | 24.9%
CCCCOc1nc2ccc(OC)cc2cc1-c1cc(-c2ccc(Cl)cc2)nc(-c2ccc(Cl)cc2)c1 | 114%
COc1ccc(N2C(=O)C(Oc3ccccc3)C2c2ccc(C)cc2)cc1 (centres undefined) | 113%
CC(C)c1cc(C(C)C)c(S(=O)(=O)Oc2ccc(NC(=O)c3ccc(Cl)cc3)cc2)c(C(C)C)c1 | 43.7%
COc1cc(C2CC(c3cccc(Br)c3)=NN2C(C)=O)cc(OC)c1OC (centres undefined) | 20%
Brc1ccc2[nH]cc(-c3nc(-c4c[nH]c5ccncc45)cs3)c2c1 | -91.4% (active)
O=C(N/N=C/c1c(Cl)cccc1Cl)c1ccc(C(F)(F)F)nc1Nc1cccc(C(F)(F)F)c1 | 11.4%
Cc1[nH]c(C(=O)Nc2ccc(C(=O)N3CCNCC3)cc2OC(C)C)c(Cl)c1Cl | 68.1%
O=c1c2cc(F)cc(Cl)c2sc2c(NCCCNCCO)nc3ccccc3c12 | 77%
Cc1[nH]c(C(=O)Nc2ccc(C(=O)NCCN)cc2OC(C)C)c(Cl)c1Cl | 33.8%
O=C(S)CNC(=O)c1ccccc1 | 98.8%
COc1cccc(OC)c1C(=O)N[C@@H]1C(=O)N2[C@@H]1SC(C)(C)[C@@H]2C(=O)O | 115%
CCCCn1c(-c2ccc(C(=O)O/N=C(\N)c3ccc(OC)cc3)cc2)nc(-c2ccccc2)c1-c1ccccc1 | -93.4% (active)
CCCCCCN(CCCCCC)c1ccc(/C=C2/SC(=O)NC2=O)c(C)c1 | 102%

SMILES | growth
COc1cc(C(=O)N2N=C(c3ccc(S(C)(=O)=O)cc3)CC2c2ccco2)cc(OC)c1OC (centres undefined) | 82.5%
COc1ccc(-c2cc(-c3ccc(Cl)cc3)c(C#N)c(=O)n2CCCCCC(=O)Nc2ccccc2N)cc1 | 49.8%
COc1cccc(-c2nn(-c3ccccc3)cc2-c2ccnc(N3CCOCC3)c2)c1 | 99.5%
COc1cc(CNS(=O)(=O)c2ccc(C)cc2)ccc1OCc1cn(-c2ccccc2)nn1 | 103%
O=C(CCOCCNC(=O)COc1ccc2c(c1)OCC(c1ccc(F)cc1)C2=O)NCCCC(O)(P(=O)(O)O)P(=O)(O)O (centres undefined) | 108%
COc1ccc(C(=O)n2nc(-c3ccccc3)nc2N)cc1OC | 104%
Cc1cc(C)c(-c2c(N)cc(Br)cc2Br)c(N)c1 | 71.2%
[O-][n+]1c2ccccc2[n+]([O-])c2c3ccccc3[nH]c21 | 72.6%
Cc1c(C(=O)/C=C/Nc2c(Cl)cc(S(N)(=O)=O)cc2Cl)sc2nc3ccccc3n12 | 107%
Cc1ccc(C(C)C)cc1C(=O)C[n+]1ccccc1 | 107%
COc1ccc2c(c1)/C(=C/c1sc(=S)n(Cc3ccco3)c1O)C=N2 | 33.5%
Cc1cc2[nH]c(=O)c3c4ncccc4cn3c2cc1C | 35.6%
Cc1nc2ccccc2c(/C=C/c2ccccc2)c1C(=O)/C=C/c1ccc(C(F)(F)F)cc1 | -88.7% (active)
CN1CCN(CC(=O)N2c3cccc4cccc(c34)N(C(=O)CN3CCN(C)CC3)C2c2cn(-c3ccccc3)nc2-c2cccc([N+](=O)[O-])c2)CC1 | 28.7%
Cc1ccc(S(=O)(=O)N/N=C/C2(c3ccccc3)CC2)cc1 | 114%
COc1cc(Nc2cn[nH]c2-c2ccc(Cl)cc2)cc(OC)c1OC | 108%
CNC(=O)c1cc(-n2ccc3cc(NC(=O)c4ccc(N5CCOCC5)c(C(F)(F)F)c4)ccc32)ccn1 | 76%
CN1CCN(c2ccc(-c3cc4c(Nc5ccc(F)c(Cl)c5)ncnn4c3)cc2)CC1 | 44.1%

System: K-562 leukemia
Assay: as above
Settings: 10 µM unless noted

SMILES | growth
CC(=O)Oc1ccccc1C(=O)N=C1[Se]CCCN1C(=O)c1ccccc1OC(C)=O | 32.1%
O=C1NC(=O)C(Cn2cnc3ccccc32)N1 (centres undefined) | 106%
O=C1CCC(C(=O)NCCNCCNC(=O)C2CCC(=O)N2)N1 (centres undefined) | 101%
COc1cccc(-c2nc(-c3ccc(NC(=O)c4ccccc4)cc3)[nH]c2-c2ccnc(Br)c2)c1 | 2.4% (active)
Nc1cc2c(cc1Br)-c1cc(Cl)ccc1C2=O | 93.2%
COc1cc2cc(Oc3ccc(NC(=O)Nc4cc(C(F)(F)F)cc(C(F)(F)F)c4)cc3)c(C)nc2cc1OCCN1CCOCC1 | 6.68% (active)
CCCCOc1nc2ccc(OC)cc2cc1-c1cc(-c2ccc(Cl)cc2)nc(-c2ccc(Cl)cc2)c1 | 106%
COc1ccc(N2C(=O)C(Oc3ccccc3)C2c2ccc(C)cc2)cc1 (centres undefined) | 95.1%
CC(C)c1cc(C(C)C)c(S(=O)(=O)Oc2ccc(NC(=O)c3ccc(Cl)cc3)cc2)c(C(C)C)c1 | 16.4%
COc1cc(C2CC(c3cccc(Br)c3)=NN2C(C)=O)cc(OC)c1OC (centres undefined) | 49.2%
Brc1ccc2[nH]cc(-c3nc(-c4c[nH]c5ccncc45)cs3)c2c1 | -61.5% (active)
O=C(N/N=C/c1c(Cl)cccc1Cl)c1ccc(C(F)(F)F)nc1Nc1cccc(C(F)(F)F)c1 | -7.07% (active)
Cc1[nH]c(C(=O)Nc2ccc(C(=O)N3CCNCC3)cc2OC(C)C)c(Cl)c1Cl | -28.6% (active)
O=c1c2cc(F)cc(Cl)c2sc2c(NCCCNCCO)nc3ccccc3c12 | 18.7%
Cc1[nH]c(C(=O)Nc2ccc(C(=O)NCCN)cc2OC(C)C)c(Cl)c1Cl | -19.3% (active)
O=C(S)CNC(=O)c1ccccc1 | 95.1%
COc1cccc(OC)c1C(=O)N[C@@H]1C(=O)N2[C@@H]1SC(C)(C)[C@@H]2C(=O)O | 110%
CCCCn1c(-c2ccc(C(=O)O/N=C(\N)c3ccc(OC)cc3)cc2)nc(-c2ccccc2)c1-c1ccccc1 | -41% (active)
CCCCCCN(CCCCCC)c1ccc(/C=C2/SC(=O)NC2=O)c(C)c1 | 65.2%

SMILES | growth
COc1cc(C(=O)N2N=C(c3ccc(S(C)(=O)=O)cc3)CC2c2ccco2)cc(OC)c1OC (centres undefined) | 73.2%
COc1ccc(-c2cc(-c3ccc(Cl)cc3)c(C#N)c(=O)n2CCCCCC(=O)Nc2ccccc2N)cc1 | 15%
COc1cccc(-c2nn(-c3ccccc3)cc2-c2ccnc(N3CCOCC3)c2)c1 | 73.6%
COc1cc(CNS(=O)(=O)c2ccc(C)cc2)ccc1OCc1cn(-c2ccccc2)nn1 | 73.4%
O=C(CCOCCNC(=O)COc1ccc2c(c1)OCC(c1ccc(F)cc1)C2=O)NCCCC(O)(P(=O)(O)O)P(=O)(O)O (centres undefined) | 105%
COc1ccc(C(=O)n2nc(-c3ccccc3)nc2N)cc1OC | 80.1%
Cc1cc(C)c(-c2c(N)cc(Br)cc2Br)c(N)c1 | 13.4%
[O-][n+]1c2ccccc2[n+]([O-])c2c3ccccc3[nH]c21 | 87.7%
Cc1c(C(=O)/C=C/Nc2c(Cl)cc(S(N)(=O)=O)cc2Cl)sc2nc3ccccc3n12 | 105%
Cc1ccc(C(C)C)cc1C(=O)C[n+]1ccccc1 | 105%
COc1ccc2c(c1)/C(=C/c1sc(=S)n(Cc3ccco3)c1O)C=N2 | 15.8%
Cc1cc2[nH]c(=O)c3c4ncccc4cn3c2cc1C | 3.34% (active)
Cc1nc2ccccc2c(/C=C/c2ccccc2)c1C(=O)/C=C/c1ccc(C(F)(F)F)cc1 | 1.82% (active)
CN1CCN(CC(=O)N2c3cccc4cccc(c34)N(C(=O)CN3CCN(C)CC3)C2c2cn(-c3ccccc3)nc2-c2cccc([N+](=O)[O-])c2)CC1 | -43.9% (active)
Cc1ccc(S(=O)(=O)N/N=C/C2(c3ccccc3)CC2)cc1 | 97.8%
COc1cc(Nc2cn[nH]c2-c2ccc(Cl)cc2)cc(OC)c1OC | 36.4%
CNC(=O)c1cc(-n2ccc3cc(NC(=O)c4ccc(N5CCOCC5)c(C(F)(F)F)c4)ccc32)ccn1 | 25.5%
CN1CCN(c2ccc(-c3cc4c(Nc5ccc(F)c(Cl)c5)ncnn4c3)cc2)CC1 | 0.617% (active)

Source: PubChem BioAssay (NCI)
